# Where “and” joins values, the source holds several entries; their conditions need not be identical. Identical values can stand only once. Calls of active or inactive are those of the source. How the source made its calls: active means hit-call score of the fitted dose curve at least 0.9, where 1 is the maximum; inactive means score below 0.9.
# Assay: BSK_IMphg_SRB: Viability Assessment in the BioMAP Diversity Plus: IMphg Assay (AID 2284292);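 further: measured one day after compound addition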
# Details: primary human endothelial cells with macrophages
# Method: BSK_IMphg is a cell-based, multiplexed-readout assay that uses venular endothelial cells and macrophages, a human vascular primary cell, with measurements taken at 24 hours after chemical dosing in a microplate: 96-well plate.BSK_IMphg_SRB is an assay component measured in the BSK_IMphg assay. It measures […] related to cell death using Sulforhodamine staining technology.Data from the assay component BSK_IMphg_SRB was analyzed at the endpoint, BSK_IMphg_SRB, in the positive analysis fitting direction relative to DMSO as the negative control and baseline of activity. Using a type of viability reporter, gain or loss-of-signal activity can be used to understand protein changes. To generalize the intended target to other relatable targets, this assay endpoint is annotated to the 'cell morphology' intended target family, where the subfamily is 'cell conformation'.
# The levels of cell surface (or secreted, indicated by the prefix "s") biomarker endpoints were measured by ELISA. Overt cytotoxicity to cells in confluent adherent cultures (all systems other than the BT system) was assessed by measuring total protein levels using sulforhodamine B (SRB) staining in parallel cultures at the time of biomarker measurements, indicated as SRB endpoints. For proliferation assays for adherent cell types, individual cell types are cultured at sub-confluence and relative cell numbers quantified by SRB staining at time points optimized for each system (48 h: 3C and CASM3C systems; 72 h: BT and HDF3CGF systems; 96 h: SAg system). SRB was performed by staining cells with 0.1% SRB after fixation with 10% TCA and reading wells at 560 nm.Viability and proliferation of PBMC (T cells) was quantified by Alamar Blue reduction for the SAg and BT systems. For PBMC viability (referred to as PBMC Cytotoxicity within the assay endpoint names), cells were plated (75,000/well in a 96-well plate) and then chemical samples added for 1 h before addition of activators, SEB and TSST-1 (20 ng/mL final concentration each). Cells were incubated for 90 h. Then, Alamar Blue (20 uL/well) (Invitrogen, Cat DAL1100) was added for 6 h, and the plates were read with a fluorescence microplate reader at 546/580 nm (excitation/emission). For PBMC proliferation, cells were plated and activated as above but incubated for only 16 h prior to addition of Alamar Blue. Plates were read after 6 h.
Compound,outcome,AC50
O=S(=O)(F)C(F)(F)C(F)(F)C(F)(F)C(F)(F)C(F)(F)C(F)(F)C(F)(F)C(F)(F)F,inactive,
OCC(F)(F)OC(F)(F)C(F)(F)OC(F)(F)C(F)(F)OC(F)(F)CO,inactive,
O=C(O)C(F)(F)C(F)(F)C(=O)O,inactive,
COC(=O)C(F)(F)C(F)(F)OC(F)(C(F)(F)F)C(F)(F)OC(F)=C(F)F (centres undefined),inactive,
FC(F)(F)C(F)(C(F)(F)F)C(F)(F)C(F)(F)CC1CO1 (centres undefined),inactive,
C=CC(=O)OCC(F)(F)C(F)F,inactive,
O=C(O)C=CC(F)(C(F)(F)F)C(F)(F)F,inactive,
O=C(O)C(F)(F)OC(F)(F)C(F)(F)OC(F)(F)F,inactive,
OCC(F)(F)OC(F)(F)C(F)(F)OC(F)(F)C(F)(F)OC(F)(F)F,,47.8 µM (active) and 53.7 µM (active)
O=C(O)C(F)(OC(F)(F)C(F)(F)C(F)(F)F)C(F)(F)F (centres undefined),inactive,
O=C(O)C(F)(F)OC(F)(F)C(F)(F)OC(F)(F)C(=O)O,inactive,
CC(O)C(F)(F)C(F)(F)F (centres undefined),inactive,
OCC(F)(F)OC(F)(F)C(F)(F)OC(F)(F)CO,inactive,
NC(=O)C(F)(F)C(F)(F)F,inactive,

# Source: PubChem BioAssay (EPA / NIEHS)
